PP1 counter – blocks human PP1-alpha phosphatase, a PP5 counter-screen. P62136. purified PP1alpha, OMFP fluorescence. inhibition, % at 6.7 µM. 0.9% of 320,000 active. AID 2235;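 active = inhibition above the mean inhibition of all tested compounds plus 3 SD, computed separately for each screening campaign, cut at about 15% in these data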
Target sequence (P62136 whole entry, looked up): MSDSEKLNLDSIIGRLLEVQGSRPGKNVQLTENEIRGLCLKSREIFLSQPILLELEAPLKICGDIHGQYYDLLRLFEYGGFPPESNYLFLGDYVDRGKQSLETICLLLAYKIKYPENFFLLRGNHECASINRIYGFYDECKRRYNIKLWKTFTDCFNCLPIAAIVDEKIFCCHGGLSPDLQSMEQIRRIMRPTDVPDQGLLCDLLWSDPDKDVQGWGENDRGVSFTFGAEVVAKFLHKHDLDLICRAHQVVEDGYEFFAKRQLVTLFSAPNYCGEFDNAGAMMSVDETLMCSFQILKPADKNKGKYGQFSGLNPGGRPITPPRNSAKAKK
Calb FLC – affects C. albicans growth with fluconazole. 0.57% of 300,000 active. C. albicans CaCi-2 (fluconazole-resistant clinical isolate) + fluconazole, Alamar Blue growth, 48 h. AID 1979. growth inhibition, % (concentration not given with the values);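 active = growth inhibition above about 58% in most replicates, limit read from the data, passing the limit was not always enough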;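 note: all wells also contain fluconazole at 8 µg/ml as a sub-toxic cotreatment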
CSC inhib – cancer stem cell inhibition; cancer stem cell-like cells viability, luminescence; 1.1% of 300,000 active; AID 2717; inhibition, % at 7.5 µM; in the data active = inhibition above about 75%; tested in HMLE shEcad cells
PP5 primary – PP5 (human) phosphatase inhibition. 0.18% of 320,000 active. inhibition, % at 6.7 µM. AID 1987. purified PP5c, OMFP substrate fluorescence;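 active = inhibition above the campaign's mean inhibition across all tested compounds plus 3 SD, cut at about 9.5% in these data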
ALR inh – inhibitors of human sulfhydryl oxidase ALR; inhibition, % (test concentration not listed); purified ALR, DTT oxidation, H2O2 HRP-luminol luminescence; 3.8% of 290,000 active; AID 485317; P55789;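 active = mean replicate inhibition above about 79%, with every replicate also reaching it, limit read from the data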
Target sequence (P55789 whole entry, looked up): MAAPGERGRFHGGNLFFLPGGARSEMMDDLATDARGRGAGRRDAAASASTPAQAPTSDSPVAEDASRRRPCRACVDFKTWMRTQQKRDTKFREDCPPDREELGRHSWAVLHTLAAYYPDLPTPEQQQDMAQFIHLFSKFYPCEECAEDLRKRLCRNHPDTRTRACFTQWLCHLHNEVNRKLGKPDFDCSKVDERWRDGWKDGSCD
Hits are given with their value; n = inactive; u = inconclusive; x = no result shown. Rows were chosen to be rich in hits. Some 5.4% of all compounds tested hit in one or more screens of this group.

SMILES	PP1 counter	Calb FLC	CSC inhib	PP5 primary	ALR inh
COc1cccc(NC(=O)c2oc3ccc(S(=O)(=O)N4CCOCC4)cc3c2C)c1	n	n	n	n	81.7
COC(CNC(=O)c1ccc2c3c(onc13)-c1ccccc1C2=O)OC	n	n	84	n	n
COc1ccc(/C=C2\N=C(SC)NC2=O)cc1	n	90.4	n	n	x
CCOC(=O)c1ccc2nc(C)c(CC)c(Cl)c2c1	n	n	n	n	n
Cc1ccc(C(=O)NC(=O)OCCn2c(C)cnc2[N+](=O)[O-])cc1	n	88	n	n	x
Cc1ccc(S(=O)(=O)N/N=C/c2ccc(O)c(O)c2)cc1[N+](=O)[O-]	n	n	n	n	99
COc1cc(/C=N/Nc2ccccn2)ccc1O	n	n	n	n	97.4
CC(=O)NS(=O)(=O)c1ccc(N=c2ssc3c2-c2cc(C)c(C)cc2NC3(C)C)cc1	n	n	n	n	98.7
O=C1CC(c2ccc(O)cc2)Oc2cc(O)cc(O)c21 (centres undefined)	n	n	n	n	99
O=S(=O)(Nc1cc(Cl)ccn1)c1ccc(Cl)cc1	n	n	n	n	n
O=C(O)c1cccnc1SC1CC(=O)N(c2cccc3ccccc23)C1=O (centres undefined)	n	n	n	n	x
O=C(Nc1cccc(Cl)c1N1CCOCC1)c1cccs1	n	n	n	n	90.8
Cc1cccc(NC(=O)CNC(=O)CCc2nc3sc4c(c3c(=O)[nH]2)CCCC4)c1C	n	n	n	n	n
COc1cccc2[nH]c3c(Cl)ncnc3c12	n	n	n	n	n
CC1CC(C)CN(S(=O)(=O)c2ccc(C(=O)Nc3nnc(-c4cccs4)o3)cc2)C1 (centres undefined)	n	n	n	n	n
Cc1nn(C)cc1C(=O)NNC(=S)Nc1ccccc1	n	n	n	n	88
Cc1ccc([C@@H]2CC=C(C(=O)O)[C@H](c3ccc(Cl)cc3)N2S(=O)(=O)c2ccc(C)cc2)cc1	n	x	n	n	n
COC(=O)c1ccc2c(=O)n(Cc3ccc(C(=O)NCCCN4CCC(C)CC4)cc3)c(=S)[nH]c2c1	n	n	n	n	n
Cc1ccc(C2C(C#N)=C3N=C(N)c4ccccc4N3C3=C2C(=O)CCC3)cc1 (centres undefined)	n	n	n	n	n
CC(=O)Nc1ccc(OCC(O)CN2CCN(c3ccc(F)cc3)CC2)cc1 (centres undefined)	n	n	n	n	98
O=C(COC(=O)CCCCCN=C1NS(=O)(=O)c2ccccc21)Nc1ccc(Cl)c(Cl)c1	n	n	n	n	n
Cc1ccccc1C(=O)NC(=S)Nc1ccccc1[N+](=O)[O-]	n	n	n	n	n
Cc1ccc(SC(=O)COc2ccccc2C)cc1	n	n	n	n	98.8
O=C(COc1ccccc1F)N/N=C1\CCCc2ccccc21	n	n	n	n	n
CCCCCCCCN1[C@@H](CC(=O)OC)c2cc(F)ccc2S1(=O)=O	n	n	n	n	n
SMILES	PP1 counter	Calb FLC	CSC inhib	PP5 primary	ALR inh
Nc1nc(=S)c2ncn([C@@H]3O[C@H](CO)[C@@H](O)[C@H]3O)c2[nH]1	n	x	98	n	n
O=C(O)C1CSC(c2coc3ccccc3c2=O)N1 (centres undefined)	n	n	n	n	99
COC(=O)c1[nH]c2cc(C)ccc2c1NC(=O)CN1CCN(C(=O)c2ccco2)CC1	n	n	n	n	n
Cc1ccc(NS(=O)(=O)c2ccc(N3CCN(c4ccc(O)cc4)CC3)c([N+](=O)[O-])c2)c(C)c1	n	n	83	n	n
CC1CC2(C)Oc3ccccc3C3OCC1(CO)C(C)C32 (centres undefined)	n	n	n	n	n
Nc1cc(C(F)(F)F)ccc1Nc1ccccc1	n	n	n	n	98
COC(=O)NCC(c1cccnc1)N1CCN(c2ccccc2)CC1 (centres undefined)	n	n	n	n	89
CCN(CCCNC(=O)C1CCN(S(=O)(=O)N2CCOCC2)CC1)c1cccc(C)c1	n	n	n	n	99.5
CN(C)c1nc2ccccc2n(C)c1=O	n	n	n	n	n
CC(C)CC1=C/C(=C/c2ccc(-c3ccccc3)o2)C(=O)O1	n	n	n	n	n
CC(C)C(c1nnnn1C1CCCC1)N1c2ccccc2CC1C (centres undefined)	n	n	n	n	99
Cc1nc2ccccn2c1C(=O)N/N=C/c1ccc([N+](=O)[O-])cc1	n	n	n	n	n
COc1ccc(-c2nc(-c3cccs3)c(-c3cccs3)[nH]2)cc1O	n	n	n	n	99.4
Cc1ccnc(SCC(=O)Nc2sccc2C#N)n1	n	n	n	n	n
O=S(=O)(Nc1nc2ccccc2nc1N1CCc2ccccc2C1)c1ccc(Br)cc1	n	x	n	n	n
Cc1ccc(NC(=O)CN(C)CC(=O)Nc2cccc(F)c2)cc1S(=O)(=O)N1CCCCCC1	n	n	n	n	n
CCCC(=O)NC(c1ccc(OC)c(OC)c1)c1cc(Cl)c2cccnc2c1O (centres undefined)	n	n	n	n	n
CCCCCCSc1cccc(-c2nc3ccccn3c2NCc2ccccc2)c1	x	x	u	x	n
COc1cc(/C=C2/SC(=O)NC2=O)ccc1Oc1ccc([N+](=O)[O-])cc1[N+](=O)[O-]	n	n	n	n	97
COc1cc(/C=C/CN2CCC(CO)(CC3CCCCO3)CC2)ccc1O (centres undefined)	n	n	x	n	91.7
CC1=C/C(=N\NC(=S)NCCc2ccccc2)CC(C)(C)C1	n	96	n	n	n
O=C(CNC(=O)c1ccccc1O)N/N=C/c1cc(Br)ccc1OC(=O)/C=C/c1ccco1	n	n	n	n	n
COc1ccccc1N(C)S(=O)(=O)c1ccc(C(=O)Nc2nc(C)c(C(C)=O)s2)cc1	n	x	x	n	x
CC(=O)N(C)c1ccc(N=Cc2cc3c(cc2[N+](=O)[O-])OCO3)cc1	n	n	n	n	n
Cc1ccc(-c2ccccc2NC(=O)CS(=O)CC(=O)Nc2ccc(C)c(Cl)c2)o1 (centres undefined)	n	n	n	n	99.0
SMILES	PP1 counter	Calb FLC	CSC inhib	PP5 primary	ALR inh
Cn1nnnc1SCC1=C(C(=O)O)N2C(=O)C(NC(=O)C3CC3c3ccccc3)C2SC1 (centres undefined)	n	n	n	n	n
COc1ccccc1NC(=O)c1cc[n+]([O-])cc1	n	n	n	n	n
O=C1CCC(=O)N1CCCCCc1nc(-c2ccccc2)no1	n	n	n	n	x
Clc1ccc(/C=C/c2ncc3ccccn23)cc1	n	n	n	n	99
O=c1cc(-c2ccccc2)[nH]n1-c1nc2ccccc2[nH]1	16.7	n	112.1	n	n
Cc1ccc(-c2ccc(/C=N/N=C3/NC(=O)C(CC(=O)O)S3)o2)c([N+](=O)[O-])c1 (centres undefined)	n	n	n	n	99
CN1c2ccccc2N(C)C1(C)c1ccccc1	n	122	n	n	n
COc1cccc(CNc2ccc3[nH]c(=O)[nH]c3c2)c1OCc1ccccc1Cl	n	n	n	n	97
